Screens from PubChem.
KCNQ2 inh: inhibitors of rat KCNQ2 potassium channel. CHO-K1 KCNQ2, FluxOR thallium flux, 20 min; active compounds read low. 310,000 tested, 1.1% active. AID 2156. O88943. B-score at 10 µM;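 active = fluorescence ratio B-score at most minus 3 library SDs, with starting brightness B-score within 2 library SDs, cut at about -5.5 in these data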
KCNQ2 pot: KCNQ2 (rat) channel potentiation; B-score at 10 µM; CHO-K1 KCNQ2, FluxOR thallium flux fluorescence; active compounds read high; O88943; 310,000 tested, 0.54% active; AID 2239;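 active = fluorescence ratio B-score at least 3 SD of library B-scores, with initial fluorescence B-score within 3 of them, cut at about 5.3 in these data; same plate scores as AID 2156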;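 also: B-score of peak minus minimum over baseline fluorescence ratio after K+ and Tl+ stimulus; positive B-score means potentiation of KCNQ2 with more thallium influx and brighter signal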
KCNQ2 inh conf: confirmation of rat KCNQ2 potassium channel inhibitors | shares compounds with KCNQ2 inh | KCNQ2-expressing cells, thallium flux, inhibition; active compounds read low | activity change, negative = inhibition, % at 10 µM | 1,000 tested, 57% active;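 also: 0% = vehicle wells and values are ratio percent relative to vehicle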
KCNQ1 spec: selectivity of KCNQ2 inhibitors against human KCNQ1 | 1,000 tested, 15% active | activity change, negative = inhibition, % at 10 µM | KCNQ1-expressing cells, FluxOR thallium flux fluorescence; active compounds read low | shares compounds with KCNQ2 inh;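 active = activity change at least 3 SD of negative controls below their mean in both duplicate wells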;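 also: CHO cells stably transfected with KCNQ1 and depolarized by potassium stimulus; peak minus minimum fluorescence over baseline after thallium addition; 0% = vehicle negative control and -100% = blank without thallium stimulus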
CHO Tl ctr: activity in parental CHO cells lacking KCNQ2. shares compounds with KCNQ2 inh. thallium flux counter-screen; active compounds read low. activity change, % at 10 µM. 1,000 tested, 14% active. AID 493029;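 also: 0% = vehicle negative controls with stimulus buffer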
KCNQ2 inh confirm: blocks rat KCNQ2 current in automated patch clamp. 550 tested, 49% active. calls only at 10 µM. shares compounds with KCNQ2 inh. KCNQ2-expressing cells
Kir21 confirm: confirmation of mouse Kir2.1 potassium channel inhibitors; 2,300 tested, 41% active; AID 2032; shares compounds with KCNQ2 pot; Tl flux remaining, % of negative control (active compounds read low), % at 10 µM; Kir2.1-expressing cells, FluxOR thallium flux fluorescence; active compounds read low;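 active = Primary-screen hit whose thallium flux fell at least 3 control SD below untreated wells in both duplicates, with normal baseline fluorescence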;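 also: 0% = blank wells without stimulus and 100% = stimulated no-compound controls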
Target sequence (P35561 whole entry, looked up): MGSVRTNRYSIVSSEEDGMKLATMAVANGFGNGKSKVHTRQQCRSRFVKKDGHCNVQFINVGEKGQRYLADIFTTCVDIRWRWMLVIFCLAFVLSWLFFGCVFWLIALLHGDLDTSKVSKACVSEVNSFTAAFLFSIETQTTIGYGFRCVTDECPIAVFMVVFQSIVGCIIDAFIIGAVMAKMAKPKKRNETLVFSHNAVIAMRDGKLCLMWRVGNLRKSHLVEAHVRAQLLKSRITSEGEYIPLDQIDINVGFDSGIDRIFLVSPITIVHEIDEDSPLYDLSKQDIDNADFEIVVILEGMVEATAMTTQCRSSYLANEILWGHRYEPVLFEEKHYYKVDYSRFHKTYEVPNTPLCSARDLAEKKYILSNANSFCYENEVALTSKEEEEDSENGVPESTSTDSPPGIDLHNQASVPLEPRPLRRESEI
HEK293 ctr: parental HEK293 activity in Kir2.1 inhibitor counter-screen. shares compounds with KCNQ2 pot. 2,300 tested, 19% active. FluxOR signal as % of negative control (100 = no effect), % at 10 µM. parental HEK293 cells, FluxOR thallium flux fluorescence; 0% = unstimulated blank wells;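 active = dye signal at least 3 control SD above or below untreated wells in both duplicates, raw fluorescence within 3, either direction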;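 also: percent is based on the flux ratio of peak minus minimum fluorescence over baseline F0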
CHO-K1 Tl ctr: parental CHO-K1 activity in KCNQ2 potentiator counter-screen; shares compounds with KCNQ2 pot; parental CHO-K1 cells, FluxOR thallium flux fluorescence; zero = vehicle mean+3SD, 100% = vehicle-minus-blank window; activity increase over 3SD of controls, % at 10 µM; 1,200 tested, 43% active; AID 2282;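 active = signal rise of at least 3 SD above the untreated control mean, in both duplicate wells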;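 also: counter screen of KCNQ2 potentiator hits so any rise reflects channel-independent effects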
KCNQ1 pot spec: human KCNQ1 counter-target activity of KCNQ2 potentiators. shares compounds with KCNQ2 pot. CHO KCNQ1 stable, FluxOR thallium flux fluorescence; beyond 3SD, as % of vehicle-control signal. activation over 3SD threshold, % at 10 µM. 1,200 tested, 28% active. AID 2283;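 active = fluorescence ratio rise of at least 3 SD of vehicle wells above their mean, in both replicate wells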;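 also: 0% = vehicle mean plus 3 SD and 100% = vehicle minus unstimulated blank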
KCNQ2 pot confirm: confirmation of rat KCNQ2 potassium channel potentiators | 1,200 tested, 68% active | shares compounds with KCNQ2 pot | potentiation, less the hit threshold, % at 10 µM | CHO-KCNQ2 cells, FluxOR thallium flux fluorescence;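 active = fluorescence ratio rising 3 SD or more over the vehicle control mean in both replicates, plus primary screen hit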;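 also: peak minus minimum thallium fluorescence divided by baseline after K/Tl stimulus; 0% = vehicle mean plus 3 SD and 100% = vehicle minus unstimulated blank difference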
Kir21 spec: selectivity of KCNQ2 potentiators: effect on mouse Kir2.1. shares compounds with KCNQ2 pot. AID 2345. activity over 3SD threshold, % at 10 µM. 1,200 tested, 2% active. HEK293 Kir2.1, FluxOR thallium flux fluorescence;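 active = fluorescence ratio rise of at least 3 SD above the vehicle-control mean, seen in both replicates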;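 also: 0% = vehicle mean plus 3 SD and 100% = vehicle minus no-stimulus blank window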
KCNQ2 W236L pot: potentiates the retigabine-insensitive rat KCNQ2 W236L mutant channel | shares compounds with KCNQ2 pot | current increase over 3SD of negative controls (%), active compounds read high, % at 25 µM | CHO KCNQ2-W236L, automated patch clamp current | 940 tested, 10% active | AID 2558;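 active = current increase at least 3 SD of the untreated controls above them in both duplicate recordings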
* = called active by the depositor; i = inactive; . = no result shown; + = active, no number. An excerpt weighted towards active compounds, which were near 1.6% of everything screened. Unless noted, no rule for the calls is given here.

SMILES	KCNQ2 inh	KCNQ2 pot	Kir21 confirm	HEK293 ctr	others
Nc1[nH]c2cc([N+](=O)[O-])ccc2c1-c1ccccn1	i	.	.	.
COc1ccc(COC(=O)N/N=C(\C)CC(=O)Nc2ccc(Cl)cn2)cc1	i	1.3	.	.
CCc1ccc(S(=O)(=O)/N=C2\C=C(Nc3ccc(C(=O)O)cc3)C(=O)c3ccccc32)cc1	i	3.1	.	.
C=CCn1c(SCC(=O)NC2CCCCC2)nnc1-c1cccnc1	i	.	.	.
CCCCCOc1ccc(CSC(=N)N)cc1[N+](=O)[O-]	i	.	29%*	i
S=C(NCc1cccnc1)Nc1ccc(Oc2ccccc2)cc1	i	0.02	.	.
COC(=O)c1ccc(CNCC(O)COc2ccc(-c3ccccc3)cc2)cc1 (centres undefined)	i	.	.	.
Cc1ccccc1NS(=O)(=O)c1csc(C(N)=O)c1	i	0.2	.	.
Cc1ccc(Nc2nc(N)c(C#N)c(CC#N)c2C#N)cc1	i	.	.	.
Cc1cc(Oc2ccccc2)nc(SCC(=O)Nc2ccc(Cl)c(Cl)c2)n1	i	5.5*	i	i	CHO-K1 Tl ctr=-26;KCNQ1 pot spec=-10;KCNQ2 pot confirm=6.8*;Kir21 spec=-35;KCNQ2 W236L pot=i
CCOc1cc(N2CCOCC2)c(OCC)cc1NC(=O)Cc1ccc(OC)c(OC)c1	i	.	.	.
Cn1cccc1/C=C1\Cc2ccccc2C1=O	i	.	.	.
COc1cccc(-c2nc(CS(=O)(=O)CC(=O)NC3CCCC3)c(C)o2)c1	i	.	.	.
CC1(NC(=O)Cc2ccc(S(=O)(=O)N3CCOCC3)s2)CCS(=O)(=O)C1 (centres undefined)	i	.	.	.
CCOC(=O)c1n[nH]c2ccccc12	i	1.3	.	.
COc1ccc(/C=C2\SC(=N)N(c3nccs3)C2=O)cc1OC	i	4.8	.	.
CC1=NN(c2cccc(C(=O)O)c2)C(=O)/C1=C\C=C/c1ccccc1	i	7.2*	i	i	CHO-K1 Tl ctr=33*;KCNQ1 pot spec=-2;KCNQ2 pot confirm=36*;Kir21 spec=-62;KCNQ2 W236L pot=i
CC1CC(NC(=O)CC#N)CC(C)(C)C1 (centres undefined)	i	.	.	.
CC(C)CN(CC(C)C)C(=O)Cc1coc2ccc3ccccc3c12	-8.4*	-8.4	i	i	KCNQ2 inh conf=-31%*;KCNQ1 spec=-28%*;CHO Tl ctr=-20%*;KCNQ2 inh confirm=+
O=C(O)CC(Cc1ccccc1)c1ccc2c(c1)OCO2 (centres undefined)	i	.	.	.
NC(=O)c1cccc2c3c([nH]c12)CCCC3	i	2.9	.	.
COc1ccc(C(=O)NCC2(c3ccc(OC)c(OC)c3)CCCC2)c(OC)c1	i	.	.	.
CCCn1nnnc1NCc1cccc(OC)c1	i	.	.	.
CCN(CC)C(=S)NC(=O)Cc1ccccc1	i	.	.	.
Cc1sc2nc(C(C)C)nc(SCC(=O)N3c4ccccc4CC3C)c2c1C (centres undefined)	i	2.4	.	.
SMILES	KCNQ2 inh	KCNQ2 pot	Kir21 confirm	HEK293 ctr	others
Cn1nccc1C(=O)N1CCN(S(=O)(=O)c2ccc(Br)s2)CC1	i	.	.	.
c1ccc(Nc2nc(NCc3ccco3)c3ccccc3n2)cc1	i	.	.	.
COc1cccc(Nc2nc(NCC3CCCO3)c3ccccc3n2)c1 (centres undefined)	-10*	-10	18%*	i	KCNQ2 inh conf=i;KCNQ1 spec=i;CHO Tl ctr=i
Cc1cc(C)cc(Oc2ccc(NC(=O)C3CC=CCC3C(=O)O)cc2)c1 (centres undefined)	i	.	.	.
COc1cc(CNCCc2ccccc2)cc(Cl)c1OCc1ccccc1	-7.2*	-7.2	31%*	i	KCNQ2 inh conf=i;KCNQ1 spec=i;CHO Tl ctr=i
O=P(O)(Cc1ccccc1)Cc1ccccc1	i	0.34	.	.
Cc1ccc(OCC(=O)Nc2ccccc2N2CCOCC2)c(C)c1	-7.4*	-7.4	61%*	i	KCNQ2 inh conf=i;KCNQ1 spec=i;CHO Tl ctr=i
N#Cc1c(-c2ccco2)nc(SCC(=O)Nc2cccc(Cl)c2)[nH]c1=O	i	5.5*	i	i	CHO-K1 Tl ctr=-13;KCNQ1 pot spec=-7;KCNQ2 pot confirm=7.4*;Kir21 spec=-30;KCNQ2 W236L pot=i
COc1ccc(/C=C/C(=O)NC(=S)NCC2CCCO2)cc1 (centres undefined)	i	0.3	.	.
COc1ccc(OC)c(NC(=O)CC2Oc3ccccc3NC2=O)c1 (centres undefined)	i	.	.	.
CC(C)N1CCN(C(=O)C2CCC(=O)N(CCc3cccc(F)c3)C2)CC1 (centres undefined)	i	0.01	.	.
COc1ccc(Cn2nnnc2C(c2cc3cc(C)ccc3[nH]c2=O)N2CCN(C)CC2)cc1 (centres undefined)	i	.	.	.
O=C(CCc1nc2ccccc2[nH]1)Nc1ccc(F)cc1	i	.	.	.
CCC(C)[C@H](NC(=O)[C@H](Cc1ccccc1)n1c(=O)[nH]c2ccccc2c1=O)C(=O)NCC1CCC(C(=O)O)CC1 (some centres undefined)	i	.	.	.
NCCc1c(-c2ccccc2)n(-c2ccccc2)c2ccccc12	-7*	-7	15%*	i	KCNQ2 inh conf=i;KCNQ1 spec=i;CHO Tl ctr=i
CCOc1ccccc1N(CC(=O)NCCSc1ccccc1)S(C)(=O)=O	i	.	.	.
N=c1c2c(-c3ccccc3)c(-c3ccccc3)n(Cc3ccccc3)c2ncn1CCO	-7.5*	-7.5	38%*	63%*	KCNQ2 inh conf=i;KCNQ1 spec=i;CHO Tl ctr=i
O=C(CNC(=O)c1ccccc1)NC1(C(=O)NC2CCCCC2)CCCCC1	i	.	.	.
CC(C)=CCc1c(O)ccc2c1OC(c1ccc(O)c(O)c1)CC2=O (centres undefined)	-8.7*	-8.7	54%*	i	KCNQ2 inh conf=i;KCNQ1 spec=i;CHO Tl ctr=i
C[C@@H]1CN(C(=O)c2cc(COc3cccc(C(F)(F)F)c3)on2)C[C@H](C)O1	i	.	.	.
Cc1ccccc1CN1CCCOCCS1(=O)=O	i	.	.	.
C=CCOc1c(Br)cc(/C=N/O)cc1OCC	i	.	.	.
CCc1ccc(S(=O)(=O)NC(=S)NC2CCCCC2)cc1	i	8.9*	i	302%*	CHO-K1 Tl ctr=-18;KCNQ1 pot spec=-18;KCNQ2 pot confirm=52*;Kir21 spec=-28;KCNQ2 W236L pot=i
OCC1(Cc2ccc(F)cc2F)CCCN(Cc2ccc(Cl)cc2)C1 (centres undefined)	i	.	56%*	i
